Screening data from PubChem.
Sampled rows, rich in hits. Any-hit rate of the full collection: about 2.9%.
FID counter: fluorescent intercalator displacement, NS3 helicase counter-screen. DNA fluorescent intercalator displacement, fluorescence. inhibition, % at 7.9 µM. actives 0.17% (n = 290,000). AID 1845; in the data active means inhibition above about 37%;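 further: 0% = vehicle and 100% = reference compound; higher means more ethidium bromide displaced from hairpin DNA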
MEKK2mut PB1 HTS: signal of MEK5 binding to mutant human MEKK2 PB1 domain; bead flow cytometry, Alexa488-MEK5 binding to MEKK2 mutant; percent response, % at 10 µM; actives 0.35% (n = 290,000); AID 1530; in the data active means percent response above about 24%, passing the limit was not always enough
MEKK2wt PB1 HTS: raises or lowers MEK5 binding to wildtype human MEKK2 PB1 domain; binding response (% of control), % at 10 µM; AID 1531; Q9Y2U5; actives 1.1% (n = 290,000); bead flow cytometry, Alexa488-MEK5 binding to MEKK2 WT; actives lie on both sides; in the data active means binding response below about 67% or above about 130%; inconclusive means no clear call, values can overlap the other calls; inactive means in between
MEKK3 PB1 HTS: modulators (inhibitors or enhancers) of MEK5 binding to human MEKK3 PB1 domain. bead-based flow cytometry, Alexa488-MEK5 binding to MEKK3; actives lie on both sides; 0 = blocked by unlabeled MEK5, 100 = vehicle. actives 1.4% (n = 290,000). AID 1529. binding response (% of control), % at 10 µM;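 active means binding response more than 3 SD above or below the average of its plate-row segment, actives on both sides; inconclusive means wells at one plate position flagged as instrument error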;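 further: Alexa488 bead fluorescence after subtracting the streptavidin-only scavenger bead signal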
dFosB activator: activators of mouse delta FosB homodimer; AID 493131; actives 0.99% (n = 340,000); activation, % at 25 µM; P13346; purified delta FosB, TAMRA-CDK5 oligo fluorescence polarization; percent of positive-control signal above neutral wells;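 active means mean activation above about 17%, with every replicate also reaching it, limit read from the data, passing the limit was not always enough; inconclusive means only one of the two conditions met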
Target sequence (P13346 whole entry, looked up): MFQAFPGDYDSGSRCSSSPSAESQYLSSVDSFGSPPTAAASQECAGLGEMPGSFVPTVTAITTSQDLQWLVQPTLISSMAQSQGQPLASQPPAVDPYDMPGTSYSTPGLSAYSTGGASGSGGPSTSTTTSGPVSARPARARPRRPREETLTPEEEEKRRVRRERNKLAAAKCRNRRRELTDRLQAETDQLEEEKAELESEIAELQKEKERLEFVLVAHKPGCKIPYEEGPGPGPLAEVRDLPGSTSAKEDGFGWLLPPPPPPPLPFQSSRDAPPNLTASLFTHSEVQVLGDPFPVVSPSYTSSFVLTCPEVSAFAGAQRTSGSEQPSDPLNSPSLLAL
MEKK2wt confirm: raises or lowers MEK5 binding to wildtype human MEKK2, retest | shares compounds with MEKK3 PB1 HTS | bead flow cytometry, Alexa488-MEK5 binding to MEKK2 WT; actives lie on both sides | binding response (% of control), % at 10 µM | actives 2.4% (n = 5,900) | AID 1892; in the data active means binding response below about 16% or above about 210%; inactive means in between
MEKK2mut confirm: signal of MEK5 binding to mutant human MEKK2, retest. shares compounds with MEKK3 PB1 HTS. bead flow cytometry, Alexa488-MEK5 binding to MEKK2 mutant. percent response, % at 10 µM. actives 2% (n = 5,900); in the data active means percent response mostly above about 71%, no sharp cut-off; inactive means mostly below about 38%;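 further: higher means compound restores mutant binding toward wildtype level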
MEKK3-MEK5 inh: MEKK3-MEK5 PB1 inhibition, single concentration confirmation. actives 1.8% (n = 5,900). bead flow cytometry, Alexa488-MEK5 binding to MEKK3; hits give low values. binding response (% of control), % at 10 µM. shares compounds with MEKK3 PB1 HTS. AID 1894;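 active means binding response below 72% of control, or above a set upper limit, though filed actives all read lower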;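 further: 100% = DMSO only wells and 0% = binding blocked by excess unlabeled MEK5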
* hit, by the source's call; ? = inconclusive; / = not tested or not shown; [ ] = remark or other dose.

SMILES | FID counter | MEKK2mut PB1 HTS | MEKK2wt PB1 HTS | MEKK3 PB1 HTS | dFosB activator | MEKK2wt confirm | MEKK2mut confirm | MEKK3-MEK5 inh
COc1cccc(CC2(CO)CCCN(Cc3cc4ccccc4[nH]3)C2)c1 (stereo unspecified) | 8 | 30 | 148* | 103 | 8 | 144 | 20 | 103
OCC1(Cc2ccccc2)CCN(Cc2cnn(-c3ccccc3F)c2)CC1 | 16 | 362* | 520* | 107 | -5 | 110 | 0 | 102
COc1ccc(-c2csc(NC(=O)CN3C(=O)CCC3=O)n2)cc1 | -5 | 1 | 102 | 92 | -10 | / | / | /
COc1cc(/C=N/n2cnnc2)ccc1OC(=O)c1cccnc1 | -2 | 3 | 99 | 100 | -4 | / | / | /
CCc1nnc(NC(=O)Nc2ccc(Cl)cc2)s1 | -7 | -7 | 90 | 99 | 0 | / | / | /
CSc1nnc(-c2cc(C)on2)n1-c1ccccc1 | -7 | -1 | 103 | 105 | -5 | / | / | /
COCCN(C(=O)Nc1ccc(OC)cc1OC)C1CCN(C(C)C)CC1 | -3 | -8 | 91 | 81*[inhibitor] | 1 | 99 | -4 | 95
Cc1ccnc(NC(=O)c2cc(S(=O)(=O)N3CCCCC3)ccc2Cl)c1 | -4 | 8 | 125 | 134* | -8 | 104 | 7 | 106
CC1(C)CC(CCNC(=O)CCl)(c2ccccc2)CCO1 (stereo unspecified) | -10 | 1 | 100 | 101 | -2 | / | / | /
Cc1cc(C)c2c3c(oc2n1)C(=O)N(c1cccc(Cl)c1)CC(=O)N3 | -3 | -4 | 99 | 101 | -7 | / | / | /
Cc1ccccc1/C=N/Nc1nc2ccccc2[nH]1 | 14 | -13 | 104 | 99 | -3 | / | / | /
Cc1nn(CC(=O)NC(C)C)c(C)c1[N+](=O)[O-] | 0 | -8 | 79 | 69*[inhibitor] | -2 | 105 | 13 | 103
Cc1cccc(C)c1NC(=O)C(=O)NCCCN1CCOCC1 | 5 | -1 | 93 | 61*[inhibitor] | 4 | 100 | -1 | 103
CC(=O)c1ccc(NC(=O)C2CCCN(S(=O)(=O)c3ccc(-n4cnnn4)cc3)C2)cc1 (stereo unspecified) | -24 | -1 | 99 | 99 | 9 | / | / | /
Cc1cc(NCCCn2ccnc2)n2nc(C)c(-c3ccccc3)c2n1 | 16 | 1 | 98 | 88 | -9 | / | / | /
CCS(=O)(=O)Nc1cccc(C2=NN(S(C)(=O)=O)C(c3ccccc3)C2)c1 (stereo unspecified) | -12 | 54* | 86 | 18*[inhibitor] | -8 | 72 | -19 | 73
COCC(=O)N(C)c1nnc(-c2cnccn2)s1 | -1 | -27 | -1.0*[inhibitor] | 0.0*[inhibitor] | 3 | 103 | 1 | 101
O=C(O[C@@H](C(=O)O)[C@@H](OC(=O)c1ccccc1)C(=O)O)c1ccccc1 | / | / | / | / | 0 | / | / | /
Cc1occc1C(=O)NNC(=O)Nc1ccc(Cl)c(Cl)c1 | 2 | -1 | 105 | 99 | -7 | / | / | /
CN(C)CCCN(C(=O)c1cc(Cl)sc1Cl)c1nc2cc3c(cc2s1)OCO3 | 29 | 22 | 133 | 107 | 12 | / | / | /
CCOC(=O)CN1C(=O)C(C)(C)Oc2ccc(C(=O)Nc3ccccc3)cc21 | -16 | -11 | 75 | 72*[inhibitor] | -4 | 101 | 5 | 100
COc1cc(O)c(C(CC(=O)N2CCN(c3ccccc3)CC2)c2ccc3c(c2)OCO3)c(OC)c1 (stereo unspecified) | / | 0 | 153* | 130* | -6 | 100 | -7 | 104
Nc1cccc(-c2nc3cc(S(=O)(=O)c4ccc5oc(-c6cccc(N)c6)nc5c4)ccc3o2)c1 | 0 | -27 | 71 | 69*[inhibitor] | 1 | 86 | -18 | 92
O=C(NCCCN1CCOCC1)C(=O)N/N=C/c1ccccc1 | -3 | -1 | 106 | 157* | -8 | 98 | -4 | 100
CCC[C@@H]1C[C@@H](C(=O)NC(C(C)Cl)[C@H]2O[C@H](SC)[C@H](O)[C@@H](O)[C@H]2O)N(C)C1 (stereo partly specified) | 5 | 5 | 104 | 103 | -6 | / | / | /
SMILES | FID counter | MEKK2mut PB1 HTS | MEKK2wt PB1 HTS | MEKK3 PB1 HTS | dFosB activator | MEKK2wt confirm | MEKK2mut confirm | MEKK3-MEK5 inh
N=C1C=CC=C2C1=NC1(CCCCC1)N2O | -10 | -21 | 2.0*[inhibitor] | 2.0*[inhibitor] | -1 | 84 | -6 | 87
CCCCC1=CC2=C(c3ccco3)C(=O)C(C)(OC(=O)c3ccc(OC)cc3)C(=O)C2=CN1c1ccccc1 (stereo unspecified) | / | 4 | 93 | 98 | -4 | / | / | /
N=c1scc(-c2ccccc2)n1/N=C/c1ccco1 | -6 | 55* | 108 | 103 | 0 | 87 | -2 | 95
COc1cc2nc(Nc3ccc(C)c(C)c3)nc(N)c2cc1OC | 19 | 28* | 159* | 112 | 105* | 159 | 39 | 104
COc1ccc(C23CC4CC(CC(C4)C2)C3)cc1C(=O)NCCN(C)C | 24 | 17 | 140* | 104 | 11 | 163 | 37 | 107
Cc1ccc2oc(=O)n(CC(=O)OCCC(C)C)c2c1 | -16 | -3 | 71 | 74*[inhibitor] | -11 | 102 | -4 | 101
CCN(CC)S(=O)(=O)c1cc(C(=O)OCC(=O)Nc2cccc(Br)c2)ccc1F | -16 | 0 | 123 | 95 | 2 | / | / | /
Cc1ccccc1CSc1ccc2nnc(-c3ccccn3)n2n1 | -21 | -2 | 90 | 97 | -13 | / | / | /
Cc1ccc(F)c(CNC(=O)C2CCC(=O)N(CCCN3CCCC3=O)C2)c1F (stereo unspecified) | -12 | 2 | 103 | 101 | -3 | / | / | /
CC(C)OCCCNC(=O)c1ccc2c(=O)n(Cc3ccc4c(c3)OCO4)c(=S)[nH]c2c1 | 2 | -11 | 95 | 97 | 7 | / | / | /
Cc1ccc(OCC(=O)Nc2ccc([N+](=O)[O-])cn2)cc1C | 4 | 6 | 103 | 102 | -2 | / | / | /
C#CCOCCOCCOCCNc1nc(N2CCN(C(=O)[C@H]([C@@H](C)CC)n3cc([C@@H](N)Cc4ccc(O)cc4)nn3)CC2)nc(N2CCN(C(=O)[C@H](Cc3ccc(O)cc3)n3cc([C@@H](N)C(C)CC)nn3)CC2)n1 (stereo partly specified) | 45* | 58* | 191* | 109 | 5 | 140 | 12 | 106
